77 compounds from ChEMBL document CHEMBL3988442, “University of Dundee, Small-Polar-MMV Screening Library” (2021) can be followed below.

SMILES strings stand for the structures. The campaign covered roughly 85,000 compounds. About 440 (0.52%) showed an effect of 50% or more. Shown is part of a subset that was picked to be rich in strong results.

This experiment in a line: In vitro enzyme assay to detect hydrolysis of chlorophenol red-beta-D-[…] directly proportional to the number of Toxoplasma stably expressing beta-galactosidase. It is filed as functional, organism-based, Toxoplasma gondii. Also noted: scale not given: in the data most compounds retested in dose-response had high values.

On to `O=C(NCCOCCO)c1cn2ccsc2n1`, for which, where the note is “50 µM”, the “Percent Effect” value stood at 19.68%.
On the same count and under the same terms, then `CC(C)(C(=O)OCC(N)=O)c1ccccc1`, with 2.133%.
Turning to `CC(=O)Nc1ncc(S(=O)(=O)Nc2ccccc2F)s1`, the “Percent Effect” value (10 µM) stood at 61.48%.
On the same count and under the same terms, then `OC1(CNCCc2csc(-c3ccncc3)n2)CCCNC1` (configuration not stated), with -15.25%; and `COc1ccc(S(=O)(=O)Nc2cnc(N(C)C)nc2)cc1`, with -8.947%; and `CC(C)C(=O)N1CCN(c2ncnc3cc4c(cc23)OCCO4)CC1`, with 49.63%.
In the case of `CCS(=O)(=O)Nc1ccccc1F`, under “50 µM”, the “Percent Effect” value is listed as 6.561%.
As to `Cc1c[nH]nc1C1CCN(C(=O)C2CCOCC2)C1` (configuration not stated), under “10 µM”, the “Percent Effect” value was 9.496%.
For the compound `CC(CCO)CNS(=O)(=O)c1ccccc1F` (configuration not stated), the “Percent Effect” value (50 µM) is listed as 13.76%.
For the compound `CCC(C)C(=O)Nc1ccc(C(=O)N2CCCC2)cc1` (configuration not stated), the “Percent Effect” value (50 µM) is -4.343%.
On the same count and under the same terms, then `CSCC(CCO)NC(=O)c1coc2ccccc12` (configuration not stated), with -6.179%; and `Cn1cc(NC(=O)CSc2nccn2C)cn1`, with 23.13%.
Same read-out and setting: then `COc1ccc(CN)nc1`, with 5.444%.
Still for that read-out and setting: then `COc1cc(OC)cc(N2CC(N)CC2=O)c1` (configuration not stated), with 17.36%; and `O=C(NC1CCc2ccc(F)cc21)c1c[nH]nn1` (configuration not stated), with 10.36%.
On to `COCc1[nH][nH]c(=O)c1CCN`, for which the “Percent Effect” value (50 µM) was -30.62%.
The same measure, in the same setting: then `NCCCNS(=O)(=O)c1ccc(Cl)cc1`, with -0.1272%.
For the compound `CCc1ccc(CN(CCO)Cc2nccn2C)nc1`, the “Percent Effect” value (50 µM) amounted to 67.1%.
`O=C(Cn1cc(Br)cn1)Nc1ccc2c(c1)OCCO2`: the “Percent Effect” value (50 µM) turned out to be -0.8097%.
Consider `Clc1ccccc1C1(c2ccnc(CC3CC3)n2)CCNCC1`, for which the “Percent Effect” value (10 µM) is given as 35.91%.
`Cc1cc(NCCO)nc2ccccc12`: the “Percent Effect” value (50 µM) is reported as -2.255%.
Consider `CCCOc1ccc(Cl)cc1CNc1ncnc2oc(C)nc12`, for which the “Percent Effect” value (10 µM) is 57.15%.
`Cc1ccc(S(=O)(=O)NCC2(O)CCOc3ccccc32)s1` (configuration not stated): the “Percent Effect” value (10 µM) came to 3.665%.
For `Cc1cc(C(=O)NCc2c(C)nn(C)c2C)nc(N2CCOCC2)n1`, the “Percent Effect” value (10 µM) is 20.1%.
Regarding `Cc1cc(C(=O)N2CCN(c3nc4c(C(C)C)cccc4s3)CC2)on1`, the “Percent Effect” value (10 µM) stood at 83.09%.
As for `CC(C)(CO)NCC(O)c1cccc(F)c1` (configuration not stated), the “Percent Effect” value (50 µM) stood at 95.56%.
Consider `O=C1NCCN1CCNc1cc(C2CC(O)C2)ncn1` (configuration not stated), for which the “Percent Effect” value (50 µM) is 17.22%.
On to `CC1(C)CC(=O)CN1C(=O)c1cc(Cl)c2c(c1)OCO2`, for which the “Percent Effect” value (50 µM) was 7.211%.
As for `CN(C)C(=O)CNC(CO)c1ccc(Cl)c(F)c1` (configuration not stated), the “Percent Effect” value (50 µM) is 52.18%.
Take `CNC(=O)Cc1noc(CCc2cccc(F)c2)n1`: the “Percent Effect” value (50 µM) is listed as -4.248%.
The same measure, in the same setting: for `c1ccc(-c2cc[nH]n2)nc1` the value was -7.989%.
Turning to `Cc1cc(C(=O)NCC(C)C)nn1C`, the “Percent Effect” value (10 µM) was found to be 9.135%.
For `Nc1nnc(SCc2cn3ccccc3n2)s1`, the “Percent Effect” value (50 µM) is on record as -6.062%.
Same read-out and setting: for `CC(C)CNC(=O)CSc1n[nH]c(-c2ccccn2)n1` the value was 52.47%; for `CN(CCCC1CCCO1)C(=O)c1cccc(N)n1` (configuration not stated), 1.142%; for `CCOc1ccc(C(=O)N2CCC(N)CC2)cc1`, 56.89%.
Turning to `COc1ccc(OCCc2sc(C3(O)CCCNCC3)nc2C)cc1.Cl` (configuration not stated), the “Percent Effect” value (10 µM) was 31.45%.
Still for that read-out and setting: then `CCS(=O)(=O)N1CCN(C(=O)c2cnc3[nH]nc(C)c3c2)CC1`, with -8.634%.
Take `CC(C)CC(NC(=O)c1ccc(Cl)cc1)C(N)=O` (configuration not stated): the “Percent Effect” value (50 µM) is 23.98%.
On to `Cc1ccc(-c2[nH]c3ccccc3c2C(=O)O)c(C)c1`, for which the “Percent Effect” value (10 µM) was -0.6823%.
Same read-out and setting: for `Cc1nc(-c2ccc(NCCc3ccc(O)cc3)nc2)[nH]c(=O)c1C` the value was 31.24%.
Turning to `CCCN(CCOC)CC(=O)N(C)C`, under “50 µM”, the “Percent Effect” value was 8.072%.
The same measure, in the same setting: for `CN(Cc1cccc(C#N)c1)Cc1ccnc(N)c1` the value was 100.1%.
On to `CC(C)COCCC(=O)Nc1c(-c2ccc(F)cc2)ncn1C`, for which the “Percent Effect” value (10 µM) turned out to be 2.891%.
Take `Cc1cc(N2CCOC(CN(C)CC(N)=O)C2)ccn1` (configuration not stated): for the setting “50 µM”, the “Percent Effect” value was 2.869%.
Still for that read-out and setting: then `CCN(CC(C)C#N)C(=O)c1ccc(Br)o1` (configuration not stated), with 96.74%.
Consider `CC(C)COCCN1CCN(Cc2ccon2)CC1`, for which the “Percent Effect” value (50 µM) is 0.7264%.
The same measure, in the same setting: for `O=C(c1cc(C2CC2)n[nH]1)N1CCCC(O)(CO)CC1` (configuration not stated) the value was 4.237%.
On the same count and under the same terms, then `CCc1cc(NCc2cccnc2)n2nccc2n1`, with 3.949%; and `COc1cc(Br)ccc1CCCNC(=O)C(C)O` (configuration not stated), with 0.2477%; and `COc1cccc2c1OCC(CNS(C)(=O)=O)C2` (configuration not stated), with 14.05%.
For `CCN1CCCN(c2ccccn2)CC1`, the “Percent Effect” value (50 µM) is listed as 3.404%.
Same read-out and setting: for `Cc1ocnc1CNC(=O)c1ccc(Br)cn1` the value was 1.589%.
Consider `CCC(=O)N1CCN(c2ncnc3cc4c(cc23)OCCO4)CC1`, for which, for the setting “10 µM”, the “Percent Effect” value is recorded as 75.76%.
The same measure, in the same setting: then `CCCNS(=O)(=O)c1cc2c3c(c1)c(C)cc(=O)n3CCC2`, with -12.19%; and `OC(CNC1CCSCC1)c1cccc(OCc2ccccc2)c1` (configuration not stated), with 40.53%; and `COc1cccc(-c2noc(C3CCN(Cc4ccccc4F)C3)n2)c1.Cl` (configuration not stated), with 11.37%.
The same measure, in the same setting: for `Cc1nc(C2(O)CCCNCC2)sc1CCOc1ccccc1.Cl` (configuration not stated) the value was -8.75%; for `Cc1cs/c(=N/C(=O)c2csc(NCC(C)C)n2)[nH]1`, 19.16%.
The same measure, in the same setting: for `Cc1nn(C)c(C)c1CN(C)C(=O)c1cc(NC(=O)C2CC2)n(C)n1` the value was 51.38%.
Consider `CN(C)S(=O)(=O)N(CCCO)c1ccccc1Br`, for which the “Percent Effect” value (50 µM) is given as -12.8%.
Turning to `CC(NC(=O)NCCCN1CCCC1=O)c1nncn1C` (configuration not stated), for the setting “10 µM”, the “Percent Effect” value was 85.8%.
As for `O=C(CN1CCNCC1)NCCSc1ccc(Cl)cc1`, the “Percent Effect” value (50 µM) was 4.461%.
Still for that read-out and setting: then `CCCc1ccc(C(=O)N2CCC(N)CC2)cc1`, with -1.427%.
On the same count and under the same terms, then `Cc1nc(C)c(C(=O)N2CCCC3(CCOC3)C2)s1` (configuration not stated), with -1.962%.
As to `CCOc1ccccc1Nc1nc2c(C)nn(C)c2c(=O)n1C`, the “Percent Effect” value (10 µM) is 17.23%.
As for `COc1cccc(-c2cc(C(=O)Nc3nc[nH]n3)[nH]n2)c1`, the “Percent Effect” value (10 µM) is listed as 20.51%.
Take `COc1cccc(N2Cc3nc(=O)[nH]n3C2=O)c1`: under “10 µM”, the “Percent Effect” value is -7.908%.
The same measure, in the same setting: for `CCn1cc(-c2cc(C(F)(F)F)nc(NC3CCCC3)n2)c(C)n1` the value was 70.55%.
Consider `CNS(=O)(=O)N1CCc2ccccc2C1`, for which the “Percent Effect” value (50 µM) is 30.15%.
Turning to `CC(C)OCCOCC(O)CN(C)Cc1cccnc1` (configuration not stated), for the setting “50 µM”, the “Percent Effect” value was determined as -1.887%.
In the case of `CC(c1nc(C2CC2)no1)N1CCN(CC(=O)N2CCOCC2)CC1` (configuration not stated), the “Percent Effect” value (10 µM) was found to be 3.194%.
Same read-out and setting: for `CCNc1ncc2c(n1)CN(c1ccc(CC)cc1)C2=O` the value was 62.15%; for `CCN(CC)CCNC(=O)c1cnc(C(C)(C)C)s1`, 0.3139%.
In the case of `COc1ccc(C(=O)Nc2c(C(=O)N(C)C)nn(C)c2C)cc1`, the “Percent Effect” value (10 µM) was found to be 52.86%.
Take `Cc1ccc(CNC(=O)c2cc(NC(=O)C3CC3)n(C)n2)o1`: the “Percent Effect” value (10 µM) is 2.088%.
`Cn1nc2c(cc1=O)CN(c1ncnc3ccsc13)CC2`: under “10 µM”, the “Percent Effect” value was 82.27%.
